PI5P4K alpha inh – qHTS for Inhibitors of phosphatidylinositol 5-phosphate 4-kinase (PI5P4K); Phosphatidylinositol 5-phosphate 4-kinase type-2 alpha (Homo sapiens), P48426; PI5P4Kalpha enzyme, ADP-Glo luminescence, 60 min; hits give low values; max response, %; 330,000 tested, 1.2% active; AID 652105, 2013; active = max response of -50% or lower; inconclusive = between -30% and -50%; inactive = -30% or higher; note: value at the top dose of about 77 µM; % is set by controls: 0 for no effect and ±100 for the full control effect
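Luminescence from ADP-Glo served as readout of PI5P4Kalpha activity in a qHTS format. Reaction: enzyme, substrate, compound, ATP at 5 microM final, 60 min at RT.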
Pol beta inh – qHTS Assay for Inhibitors of DNA Polymerase Beta. 340,000 tested, 1.3% active. Potency, µM (highest dose often 114 µM), for the others: at the highest dose activity change, negative = inhibition, usual class: inhibitors. AID 485314, 2010. P06746. Pol beta primer extension/strand displacement, fluorescence kinetic; note: potency is the fitted concentration of half-maximal effect; % is set by controls: 0 for no effect and ±100 for the full control effect
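Pol beta (10 nM) was preincubated with compound for 15 min at room temperature. The reaction was then started with 50 nM substrate and read immediately and after a further 10 min at room temperature.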
Pol kappa inh – qHTS for Inhibitors of Polymerase Kappa | DNA polymerase kappa (Homo sapiens), Q9UBT6 | purified Pol kappa, fluorescent DNA synthesis assay, 10 min | Potency, µM (top dose mostly 107 µM), for the others: top-dose activity, negative = inhibition, actives largely listed as inhibitors | 400,000 tested, 0.53% active | AID 588579, 2011; note: potency is the fitted concentration of half-maximal effect; % is set by controls: 0 for no effect and ±100 for the full control effect
Target sequence (Q9UBT6 whole entry, looked up): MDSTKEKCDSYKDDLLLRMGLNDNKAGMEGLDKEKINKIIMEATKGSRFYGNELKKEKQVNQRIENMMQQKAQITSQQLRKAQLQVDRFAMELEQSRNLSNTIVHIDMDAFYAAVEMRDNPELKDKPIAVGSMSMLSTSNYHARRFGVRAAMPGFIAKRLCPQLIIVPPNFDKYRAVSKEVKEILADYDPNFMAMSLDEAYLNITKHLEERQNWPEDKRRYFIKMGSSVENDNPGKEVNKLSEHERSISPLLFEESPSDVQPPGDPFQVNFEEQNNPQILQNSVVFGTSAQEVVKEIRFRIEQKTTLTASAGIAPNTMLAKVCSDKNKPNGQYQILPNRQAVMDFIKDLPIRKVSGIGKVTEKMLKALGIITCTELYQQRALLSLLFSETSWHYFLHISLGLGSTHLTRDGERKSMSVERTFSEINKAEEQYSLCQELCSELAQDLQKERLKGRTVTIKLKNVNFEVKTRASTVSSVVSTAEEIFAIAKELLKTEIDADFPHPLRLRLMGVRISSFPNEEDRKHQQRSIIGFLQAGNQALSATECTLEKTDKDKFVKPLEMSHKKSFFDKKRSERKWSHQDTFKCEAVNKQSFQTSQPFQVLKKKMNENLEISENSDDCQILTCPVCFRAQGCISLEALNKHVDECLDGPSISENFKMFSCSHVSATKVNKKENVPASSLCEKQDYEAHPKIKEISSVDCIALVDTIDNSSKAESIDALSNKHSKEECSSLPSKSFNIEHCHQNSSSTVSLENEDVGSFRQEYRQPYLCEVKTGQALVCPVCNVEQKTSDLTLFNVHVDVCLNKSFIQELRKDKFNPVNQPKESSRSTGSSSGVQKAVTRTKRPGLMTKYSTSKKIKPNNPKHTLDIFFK
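First, compounds were pin-transferred onto 10 nM Pol kappa. After 15 min at room temperature, substrate was added to 50 nM final. Fluorescence was then measured kinetically at 0 and 10 min.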
POLI inh – qHTS for Inhibitors of Polymerase Iota. DNA polymerase iota (Homo sapiens), Q9UNA4. Pol iota fluorescent replication assay, 10 min. Potency, µM (doses to about 115 µM), inactives show at the top dose activity, negative = inhibition, most hits filed as inhibitors. 390,000 tested, 1% active; note: potency is the fitted concentration of half-maximal effect
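Pol iota at 10 nM preincubated 15 min with compounds at room temperature; reaction started with fluorescent substrate, 50 nM final. Fluorescence read kinetically at 0 and 10 min; buffer-only wells as negative control.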
PI4K2A inh – qHTS for small molecular inhibitors of PI4K2A; 420,000 tested, 0.13% active; activity change, negative = inhibition, % at 76.9 µM; Phosphatidylinositol 4-kinase type 2-alpha (Homo sapiens), Q9BTU6; purified PI4K2A, ADP-Glo luminescence, 1 h; hits give low values; in the data active = activity change below about -50%; inconclusive = mostly about -30% to -49%;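 note: -100% = wells without enzyme as full effect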
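Compounds are screened against recombinant PI4K2A using PI as substrate and ATP, the latter dispensed at 300 microM. Reactions run one hour at ambient temperature before ADP-Glo detection; full inhibition defined by wells lacking enzyme.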
Pol eta inh – qHTS for Inhibitors of Polymerase Eta; DNA polymerase eta (Homo sapiens), Q9Y253; AID 588591, 2011; 390,000 tested, 1.2% active; recombinant Pol eta, fluorescent DNA replication assay; Potency, µM (highest dose often 114 µM), for inactives: at the highest dose activity change, negative = inhibition, hits mostly inhibitors; note: potency is the fitted concentration of half-maximal effect; % is set by controls: 0 for no effect and ±100 for the full control effect
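Pol eta at 10 nM preincubated with compounds 15 min at room temperature; reaction started with fluorescent substrate (50 nM final) and read kinetically at 0 and 10 min.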
Active calls of the source: *; u = inconclusive; x = not tested or not shown; ! = repeats disagree; [ ] = dose if it differs, or a comment. Hits are enriched below; roughly 2.8% of the tested compounds scored in any of these assays. Unless noted, calls come from the whole dose curve; as a rule, active = well fitted inhibition curve with a large enough effect; inconclusive = small, poorly fitted or top-dose-only effect, or another doubt; inactive = no such curve, though single readings can be large or run the other way.

SMILES	PI5P4K alpha inh	Pol beta inh	Pol kappa inh	POLI inh	PI4K2A inh	Pol eta inh
CC(O)(c1ccccc1)[N+]1(CC(=O)c2ccccc2)C=CC=C1 (stereo not drawn)	x	x	-21%	-11%	x	x
COc1ccc(/C=N\NC(=O)c2ccc(=O)[nH]n2)cc1O	6	13µM*	u	32µM*	-3	-10%
c1ccc(-c2cc3c(-n4cccc4)ncnc3o2)cc1	6	-11%	u	79µM*	4	u
Cc1ccc(-c2nnc3c4ccccc4c(C)nn23)cc1NC(=O)CN1CCOCC1	x	-3%	x	x	x	x
O=[N+]([O-])c1cccc2c[nH]nc12	x	x	13µM*	x	x	x
COc1ccc(CCN2C(=O)/C(=C\c3ccco3)SC2=S)cc1OC	-2	28µM*	-7%	u	11	-19%
NC(CCCCCP(=O)(c1ccccc1)c1ccccc1)C(=O)O (stereo not drawn)	-21	18µM*	-26%	79µM*	-1	0%
Cc1c(NC(=O)c2ccco2)cccc1-c1nc2cccnc2s1	u	-4%	-19%	u	1	45µM*
CCCOc1ccc(C(=O)N/N=C/c2ccc(-c3ccc(S(=O)(=O)Nc4ncccn4)cc3)o2)cc1	x	-11%	50µM*	u	-8	20µM*
Cc1ccc(OCCCCn2nnc3sc4c(c3c2=O)CCC(C)C4)cc1 (stereo not drawn)	x	25µM*	-24%	-25%	-2	x
O=C(CNC(=O)c1ccc(Br)cc1)N=Nc1c(O)[nH]c2ccc([N+](=O)[O-])cc12	-24	u	-13%	u	7	-17%
Cc1cccc(N2CCN(S(=O)(=O)c3ccc(-c4cc(C(F)(F)F)on4)s3)CC2)c1C	x	22%	22%	4%	2	-4%
Cc1ccc(NC(=O)N/C=C/c2ccco2)cc1	x	22µM*	50µM*	20µM*	-12	50µM*
Cc1ccccc1Cn1c(C(=O)O)c(CNCc2cccc(F)c2)c2ccccc21	x	-15%	-9%	-26%	4	8%
O=C(O)COc1ccc(/C=C/C(=O)c2ccc3ccccc3c2)cc1	-12	-11%	-13%	18µM*	-3	25µM*
O=S(=O)(Cc1noc(-c2ccc(Cl)cc2)n1)Cc1ccco1	-19	14µM*	u	50µM*	-17	-2%
N#C/C(=C\c1ccccc1O)C(=O)Nc1cccnc1	-19	3%	-26%	89µM*	-4	u
O=C(CN1CCN(S(=O)(=O)c2ccc(Cl)cc2)CC1)c1ccc(O)c(O)c1	1	u	20µM*	14µM*	-3	u
COC(=O)C1CCN(C(=O)COC(=O)c2cc(-c3ccccc3)nc3ccc(OC)cc23)CC1	-25	x	-45%	20µM*	-7	40µM*
N#C/C(=C/c1cn(-c2ccccc2)nc1-c1cccc(S(=O)(=O)N2CCCC2)c1)C(=O)NCc1ccco1	u	50µM*	u	20µM*	-4	28µM*
COc1ccc(C2=CC(=O)C[C@H](c3ccc(OC)cc3)C2)cc1	4	x	-2%	8%	0	-24%
O=C1/C(=C/c2cccnc2)CCC/C1=C\c1cccnc1	0	0%	4%	45µM*	-26	22µM*
CCc1nnc(SC(CC)C(=O)Nc2ccc(OC)c(Cl)c2)c2cc3occc3n12 (stereo not drawn)	x	u	-13%	4%	1	-19%
O=C(Nc1ccc(N2CCCCC2)cc1)c1ccccn1	-24	2%	-8%	7%	-65*	0%
COC(=O)C1=C(C)N(CCCC(=O)O)C(=O)NC1c1ccccc1Cl (stereo not drawn)	-82*	x	16%	36%	0	-5%
SMILES	PI5P4K alpha inh	Pol beta inh	Pol kappa inh	POLI inh	PI4K2A inh	Pol eta inh
O=C1Cc2cc(S(=O)(=O)N3CCN(c4ccccc4)CC3)ccc2N1	-1	5%	-22%	45%	0	-4%
CCc1ccc(NC(=O)C(=O)NNC(=O)c2cccc(OC)c2)cc1	3	-15%	-11%	86%	-1	-16%
Cn1cccc1CC(=O)NN=Cc1cccc(F)c1	x	x	x	x	1	x
COc1cc2nc(N3CCCN(C)CC3)nc(NC3CCN(C)CC3)c2cc1OC	x	x	-5%	1%	x	x
CCn1c(=O)n(CC(=O)N2CCN(C(C)=O)CC2)c(=O)c2ccccc21	x	x	x	x	1	x
COc1cc(NC(=O)CSc2ncc(S(=O)(=O)c3ccc(Br)cc3)c(=O)[nH]2)cc(OC)c1	x	50µM*	-17%	u	0	u
COc1ccc(S(=O)(=O)N2CCN(CC(=O)c3ccc(O)c(O)c3)CC2)cc1	5	u	32µM*	u	-5	u
CN=C1SC(CC(=O)NCCc2ccc(OC)c(OC)c2)C(=O)N1C (stereo not drawn)	-3	1%	u	u	0	56µM*!
COc1ccc(-c2ccc(C)cc2)cc1C1C2C=CCC(C)C2C(=O)N1Cc1ccccc1 (stereo not drawn)	x	x	4%	5%	x	x
CCOC(=O)C1=C(N)n2c(s/c(=C/c3ccco3)c2=O)=C(C(=O)OC)C1c1ccco1 (stereo not drawn)	-26	28µM*	u	u	-12	u
Cc1cc(C)c2c(=O)n(CC(=O)Nc3ccc(Cl)cc3)sc2n1	-64*	-12%	-5%	-12%	-2	-7%
CC(C)(C)n1ncc2c(=O)n(Cc3c(Cl)cccc3Cl)cnc21	x	x	8%	5%	x	x
O=c1[nH]c2ccc(S(=O)(=O)N3CCN(c4ccccc4)CC3)cc2[nH]c1=O	x	45µM*	u	40µM*	-3	79µM*
CC1(c2ccccc2)OC(C(=O)O)=CC1=O (stereo not drawn)	x	x	x	x	0	x

Screening data as filed in PubChem BioAssay.
